# Results as given in the supplement of paper PMC6555819.
# How the values were obtained:
# Assay in all cases: PBM binding z-score (relative to random genomic background probes); higher = stronger binding; sequences stand for … in GC…GCGATTGACAGCGTAGAATGAAGG
# [1] = system: FXR:RXRa (NR concentration 270 nM, RXRa partner concentration 90 nM)
# Summary of the method: (§1)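 Custom Agilent 4×180K protein-binding microarrays carried double-stranded probes. Their 34-nt variable regions held direct-repeat seeds, single-nucleotide variants, half-site ablations and random human genomic background sequences. Arrays were incubated 1 h with ligand-free nuclear receptor dimers in PBS pH 7.4, 2% milk, 0.02% Triton X-100, 1 mM DTT, 0.2 mg/mL BSA and 0.4 mg/ml salmon testes DNA. Antibodies against each partner (one per run) detected binding, and scanned fluorescence was regression-normalized. Binding z-scores use random background probes as reference.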
# [2] = system: LXRa:RXRa (NR concentration 270 nM, RXRa partner concentration 90 nM)
# Summary of the method: as §1
# [3] = system: LXRa homodimer (NR concentration 270 nM)
# Summary of the method: as §1
# [4] = system: LXRb:RXRa (NR concentration 270 nM, RXRa partner concentration 90 nM)
# Summary of the method: as §1
# [5] = system: LXRb homodimer (NR concentration 270 nM)
# Summary of the method: as §1
# [6] = system: PPARa:RXRa (NR concentration 270 nM, RXRa partner concentration 90 nM)
# Summary of the method: as §1
# [7] = system: PPARg:RXRa (NR concentration 180 nM, RXRa partner concentration 90 nM)
# Summary of the method: as §1
# [8] = system: PPARg:RXRa 270nM:90nM, anti-RXR (NR concentration 270 nM, RXRa partner concentration 90 nM)
# Summary of the method: as §1
# [9] = system: PPARg:RXRa 30nM:10nM, anti-RXR (NR concentration 30 nM, RXRa partner concentration 10 nM)
# Summary of the method: as §1
# [10] = system: PPARg:RXRa 90nM:30nM, anti-RXR (NR concentration 90 nM, RXRa partner concentration 30 nM)
# Summary of the method: as §1
# [11] = system: PPARg:RXRa DBDmut IVT, anti-RXR (DBD mutation: RXRa K156A/R161A, NR concentration 270 nM, RXRa partner concentration 90 nM)
# Summary of the method: as §1
# [12] = system: PPARg:RXRa IVT, anti-PPARg (NR concentration 270 nM, RXRa partner concentration 90 nM)
# Summary of the method: as §1
# [13] = system: PPARg DBDmut:RXRa IVT, anti-PPARg (DBD mutation: PPARg1 K132A/R137A, NR concentration 270 nM, RXRa partner concentration 90 nM)
# Summary of the method: as §1
# [14] = system: PPARg DBDmut IVT, anti-PPARg (DBD mutation: PPARg1 K132A/R137A, NR concentration 270 nM)
# Summary of the method: as §1
# [15] = system: PPARg homodimer (NR concentration 180 nM)
# Summary of the method: as §1
# [16] = system: PXR:RXRa (NR concentration 270 nM, RXRa partner concentration 90 nM)
# Summary of the method: as §1
# [17] = system: PXR homodimer (NR concentration 270 nM)
# Summary of the method: as §1
# [18] = system: RARa:RXR (NR concentration 270 nM, RXRa partner concentration 90 nM)
# Summary of the method: as §1
# [19] = system: RARa homodimer (NR concentration 270 nM)
# Summary of the method: as §1
# [20] = system: RARb:RXRa (NR concentration 270 nM, RXRa partner concentration 90 nM)
# Summary of the method: as §1
Sequence,PBM binding z-score [1],PBM binding z-score [2],PBM binding z-score [3],PBM binding z-score [4],PBM binding z-score [5],PBM binding z-score [6],PBM binding z-score [7],PBM binding z-score [8],PBM binding z-score [9],PBM binding z-score [10],PBM binding z-score [11],PBM binding z-score [12],PBM binding z-score [13],PBM binding z-score [14],PBM binding z-score [15],PBM binding z-score [16],PBM binding z-score [17],PBM binding z-score [18],PBM binding z-score [19],PBM binding z-score [20]
TCTTGTAGATCAACAGGAAGTTAAGAAAGATCGA,0.112,0.0523,-0.395,-0.15,-0.422,0.364,0.0673,1.13,2.73,1.58,1.64,0.249,0.464,0.377,-0.378,-0.183,-0.761,-0.00111,0.174,-0.318
GCGACTGGGGCAACGCAGGTTACCATAAGGTTGG,0.326,0.211,-0.468,0.14,-0.947,1.52,1.61,1.27,-0.287,0.414,4.39,4.13,-0.305,-0.763,-0.0289,0.606,-0.69,0.702,-1.06,1.19
CCAAGTTGGTCAGGAGGTCACACACCGGATATGA,3.68,3.62,1.69,3.38,0.316,4.43,3.8,4.03,1.85,2.97,2.06,3.44,0.859,0.385,2.39,4.24,0.876,4.41,0.729,3.8
TCTATTAGTTGACGGGCAACCGACGAGTCCGTTT,0.51,0.776,0.073,0.407,0.493,0.565,0.00282,1.62,3.47,2.48,2.04,0.118,0.163,0.317,0.156,0.38,0.151,0.201,0.109,0.613
CTAGCAAGGTGAACAAGGTCGTTGATTACTATTC,1.2,1.17,-0.0996,1.45,-1.03,2.39,0.843,1.3,0.0127,0.796,2.52,2.56,0.0933,-0.41,0.474,2.46,1.4,1.95,-0.493,2.15
CCTTACGGGTCACGAGTTTATAGCACGACGAGCG,6.13,3.82,0.393,3.41,0.252,5.25,5.99,5.87,2.81,4.64,4.46,5.06,0.736,0.94,2.53,4.8,2,4.85,0.68,4.27
CCTCGGAGGACATAAGGTCAGAGCTGTCCGCTTT,2.39,2.6,0.959,1.75,-0.328,2.45,0.338,0.85,-0.243,0.319,0.213,0.303,-1,-1.59,1.72,2.42,-0.0342,3.08,0.792,3.4
ATCGAAAGGTCGAGGGTGAGTATACCCACCCGAA,4.29,3.45,0.143,2.57,0.248,4.67,3.72,4.25,1.3,3.04,-0.26,1.94,0.623,0.934,0.976,2.41,-0.393,3.41,0.53,4.09
AGAATGAGGTTATACGTAGACCAGGGAAGAAAGT,2.15,1.62,-0.0461,1.41,-0.0466,3.11,1.74,1.98,0.485,1.29,4.22,2.41,0.544,0.658,0.197,0.906,0.447,1.48,0.232,1.43
CCTTACGGGTCAAGCTTATAGCACGGGTGGTACG,5.81,3.52,-0.087,3.04,0.0884,4.93,4.12,4.65,1.87,3.43,2.26,3.48,0.116,-0.188,1.56,2.77,-0.265,3.81,0.95,4.05
TCTGCTAGGTGAACGATGGTCAGCTAATCTGCTA,-0.414,-0.432,-0.946,-0.499,-1.35,0.449,0.238,0.769,1.17,0.916,3.12,2.97,-0.708,-0.769,-0.746,-0.428,-0.962,-0.153,-1.26,0.881
CCGAGTAGGTTATGGCGCATTCAGGCAACGGTGA,-0.0642,0.163,-0.0103,0.076,-0.283,0.62,0.319,0.503,-0.377,0.107,3.17,1.71,-0.391,-0.415,0.648,-0.289,-0.0371,0.131,0.249,0.551
CAAACTAGGTGACCGGAAGGTCAAAGTCCGCATG,6.44,4.09,4.16,3.51,0.36,4.99,6.71,5.5,3.01,5.06,7.47,7.68,2.87,3.33,3.59,4.49,1.01,5.41,0.811,3.81
CCTGCGAGGTCAATGGTCAGCTAAAGCAGCTCGC,7.26,5.25,0.691,4.29,0.981,5.73,5.75,6.01,2.22,4.25,3.45,3.93,1.18,-0.453,2.42,4.55,0.99,4.6,0.55,5.07
CCTACTGGGCCAAAGGTCATGGATTCCAATGCTC,5.14,5.37,2.61,5.06,0.296,6.56,12,9.45,10.3,10.5,5.34,6.68,-0.19,-0.578,2.93,5.44,0.496,6.58,0.489,4.92
